# Hits are enriched below; roughly 5.9% of the tested compounds scored in any of these assays.
# rCAG RNA binder: molecules binding r(CAG) RNA repeats. r(CAG) RNA repeat, TO-PRO-1 dye displacement fluorescence. inhibition, % at 3 µM. 370,000 compounds, 1.3% hits. AID 651821;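 active means inhibition above the plate cutoff, the mean of all test compounds on that plate plus 3 SD, cut at about 35% in these data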;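 further: 0% = DMSO alone and 100% = 100 µM mitoxantrone as full dye displacement; higher means more dye released from RNA so lower well fluorescence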
# PRMT1 FP inh: inhibitors of human PRMT1; Q99873; recombinant PRMT1, activity-based probe fluorescence polarization; inhibition, % at 2.79 µM; 370,000 compounds, 1.3% hits;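 active means inhibition above about 21% made by adding two undisclosed values, limit read from the data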
# Rtt109 Vps75: inhibitors of Candida albicans Rtt109/Vps75 histone acetyltransferase; Q5AAJ8; purified Rtt109/Vps75, ThioGlo CoA-SH fluorescence, 4 h; inhibition, % at 34.9 µM; 330,000 compounds, 0.16% hits; AID 540336;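 active means inhibition of at least 50% in every replicate; inconclusive means best replicate reaches 50% inhibition but some replicates fall short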
# ALR H2O2 inh: human ALR oxidase inhibition via reduced H2O2. P55789. purified ALR, DTT oxidation, H2O2 HRP-luminol luminescence. inhibition, % (no concentration beside the values). 290,000 compounds, 3.8% hits;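 active means mean replicate inhibition above about 79%, with every replicate also reaching it, limit read from the data; inconclusive means only one of the two criteria met; inactive means mean below limit and not every replicate reaching it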
# LANA-H2B inh: blocks KSHV LANA binding to histone H2A/H2B. cell-free LANA-H2A/H2B peptide, fluorescence polarization. inhibition, % (test concentration not listed). 320,000 compounds, 0.6% hits; in the data active means inhibition mostly above about 10%, no sharp cut-off; inactive means mostly below about 6.7%
# Target sequence (Q9QR71 whole entry, looked up): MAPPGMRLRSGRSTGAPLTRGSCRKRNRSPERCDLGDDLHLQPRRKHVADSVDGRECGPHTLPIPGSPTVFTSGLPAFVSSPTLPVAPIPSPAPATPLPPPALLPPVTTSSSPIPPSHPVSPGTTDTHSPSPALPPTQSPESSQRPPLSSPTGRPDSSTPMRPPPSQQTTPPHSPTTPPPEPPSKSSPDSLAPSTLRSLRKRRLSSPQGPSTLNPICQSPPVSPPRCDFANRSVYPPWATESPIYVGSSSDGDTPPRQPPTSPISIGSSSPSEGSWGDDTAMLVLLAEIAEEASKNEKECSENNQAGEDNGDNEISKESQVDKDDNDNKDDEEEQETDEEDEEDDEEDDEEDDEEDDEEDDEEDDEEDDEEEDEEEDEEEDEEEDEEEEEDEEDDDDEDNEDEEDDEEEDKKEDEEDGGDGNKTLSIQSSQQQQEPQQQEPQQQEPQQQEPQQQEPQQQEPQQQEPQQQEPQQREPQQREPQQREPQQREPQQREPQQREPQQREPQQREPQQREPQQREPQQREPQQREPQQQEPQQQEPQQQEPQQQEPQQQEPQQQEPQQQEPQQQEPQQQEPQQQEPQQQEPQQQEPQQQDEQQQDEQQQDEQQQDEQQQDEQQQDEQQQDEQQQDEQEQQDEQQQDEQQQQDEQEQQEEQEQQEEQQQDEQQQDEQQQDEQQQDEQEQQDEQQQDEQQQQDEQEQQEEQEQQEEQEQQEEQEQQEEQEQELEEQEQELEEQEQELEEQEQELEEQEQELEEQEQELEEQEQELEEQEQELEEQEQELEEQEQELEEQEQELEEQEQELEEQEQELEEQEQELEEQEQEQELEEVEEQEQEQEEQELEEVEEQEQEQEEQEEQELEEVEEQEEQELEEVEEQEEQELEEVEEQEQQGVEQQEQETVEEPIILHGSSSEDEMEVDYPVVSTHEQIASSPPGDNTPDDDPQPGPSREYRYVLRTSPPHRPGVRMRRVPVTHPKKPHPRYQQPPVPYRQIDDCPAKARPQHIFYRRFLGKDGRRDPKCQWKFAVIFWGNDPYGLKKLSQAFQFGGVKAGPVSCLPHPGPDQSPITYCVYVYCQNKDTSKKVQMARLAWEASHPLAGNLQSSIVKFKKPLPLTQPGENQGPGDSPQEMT
# ABHD5 PLIN5 PPI: inhibitors of human ABHD5-perilipin-5 interaction; Q00G26+Q8WTS1; Split G. princeps luciferase complementation, luminescence, 4 h; inhibition, % at 4 µM; 360,000 compounds, 0.78% hits;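 active means inhibition above the mean inhibition across every tested compound plus 3 SD, cut at about 22% in these data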;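 further: 0% = DMSO only wells and the 100% control is not disclosed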
# * = called active by the depositor; ? = inconclusive; nt = not tested or not shown.
SMILES,rCAG RNA binder,PRMT1 FP inh,Rtt109 Vps75,ALR H2O2 inh,LANA-H2B inh,ABHD5 PLIN5 PPI
CCOc1cc(C(=O)OCC(=O)Nc2ccc(SC(F)F)cc2)cc(OCC)c1OCC,-1,2,-4,-5,-11,-15
C[C@H]1CNC(=O)c2c(C(=O)N3CCN(c4ccccc4)CC3)ncn21,4,0,nt,nt,nt,nt
COc1ccccc1CNc1cc(C)ccc1C,-4,0,3,83*,-1,0
CC(=O)N1CCN(Cc2cc(=O)oc3ccccc23)CC1,1,2,nt,nt,nt,3
CCN(CC)c1ccc(NC(=O)CN2CCN(CC(=O)Nc3ccc(F)cc3)CC2)cc1,-10,1,-9,98*,3,-4
CCn1c(-c2csc3ccccc23)n[nH]c1=S,-1,0,7,2,2,-10
COc1ccc(-c2nc(CSCC(=O)NCc3ccc4c(c3)OCO4)c(C)o2)cc1OC,1,0,3,99*,-1,0
CC(C)=CCc1c(O)c(CC=C(C)C)c2c(c1O)-c1cc(O)c(O)cc1CC2,nt,nt,nt,-3,5,nt
Cc1nnc(SCC(=O)Nc2ccc(Br)cn2)[nH]c1=O,4,12,-1,99*,1,-3
NC(=NC(=O)/C=C/c1ccccc1Br)N(CC#Cc1ccccc1)CC#Cc1ccccc1,nt,0,nt,nt,nt,nt
COc1nc(NCC(C)C)nc(Oc2ccc(=O)n(-c3ccccc3)n2)n1,-2,3,-4,79*,1,1
COc1cc(OC)cc(C(=O)/C=C2\Sc3ccccc3N2C)c1,-1,0,-1,-4,-2,-1
COc1cc2ccc(CC(N)=O)cc2cc1OC,6,12,nt,nt,nt,5
O=c1c2ccccc2nc(-c2ccco2)n1/N=C/c1ccccc1O,0,3,8,-3,0,-1
COCCNC(=O)CN(Cc1ccc2c(c1)OCO2)C(=O)CCC(=O)Nc1nccs1,-6,-2,9,nt,18*,8
C=CCN1C(=O)[C@@H](CC(=O)NCc2ccc(OC)c(OC)c2)[C@]2(C(=O)OCC)CCCCC/C=C/12,1,-2,nt,nt,nt,nt
COC(=O)C[C@H]1CC[C@H]2[C@H](COc3ccc(NC(=O)Cc4cccs4)cc3C(=O)N2C)O1,4,-2,nt,nt,nt,nt
CCOC(=O)C1=C(C)NC(C)=C(C(=O)OCC)C1c1cn(-c2ccccc2)nc1-c1ccco1,4,-2,-2,nt,1,-7
CCOc1cccc(/C=N/NC(=O)c2ccc3c(c2)OCCO3)c1O,6,-1,7,90*,5,-4
CC1Cc2cc(S(=O)(=O)N3CCC(C(=O)N(C)Cc4ccco4)CC3)ccc2N1C(=O)C1CCC1 (stereo not given),-1,4,50*,-3,4,13
CN(CCCOC(=O)c1cccs1)C1CN(Cc2cn(Cc3ccccc3Cl)nn2)S(=O)(=O)C1 (stereo not given),3,2,nt,nt,nt,nt
C=CCN1C(=O)[C@H](CC(=O)N2CCC(c3ccccc3)CC2)[C@@]2(C(=O)OCC)CCCC=C12,1,-5,nt,nt,nt,nt
CC(=O)Nc1ccc(N2C(=O)CSC2c2ccc(F)cc2)cc1 (stereo not given),-3,2,6,99*,1,1
CC(=O)C1=C(C)NC(=S)NC1c1ccc(F)cc1 (stereo not given),4,3,nt,nt,nt,nt
O=C(COc1ccc2c(-c3ccccc3)cc(=O)oc2c1)N[C@H](Cc1c[nH]c2ccccc12)C(=O)O,40*,9,6,-1,5,5
SMILES,rCAG RNA binder,PRMT1 FP inh,Rtt109 Vps75,ALR H2O2 inh,LANA-H2B inh,ABHD5 PLIN5 PPI
COc1cc(/C=C2/SC(=S)N(Cc3ccccc3)C2=O)ccc1OS(C)(=O)=O,4,-1,5,1,0,-6
O=C(NC1CCCCCCC1)C1CCCN(S(=O)(=O)c2cnc[nH]2)C1 (stereo not given),-1,3,1,95*,6,-2
CC(=O)c1cccc(NC(=S)NC(=O)c2ccccc2Cl)c1,-2,-1,-4,-1,7,2
CC1(C(=O)Nc2ccc3c(c2)OCCO3)CCC(=O)N1C1CC1 (stereo not given),3,-2,nt,nt,nt,6
O=C(NCc1ccccc1)Nc1ccccc1C(=O)N1CCCC1,-1,1,nt,nt,nt,nt
Cc1csc(SCC(=O)Nc2sccc2C(N)=O)n1,4,-1,11,95*,0,5
COc1ccccc1C1NC=C([N+](=O)[O-])C=C1[N+](=O)[O-] (stereo not given),17,24*,2,12,3,-5
COc1ccc(N(C)S(=O)(=O)c2cccc(C(=O)Nc3nc(C)cs3)c2)cc1,4,-3,9,97*,0,2
O=C(Oc1ccc(=O)n(-c2ccccc2)n1)c1ccc(Cl)cc1,2,-1,3,?,-1,-6
COc1cccc(-c2nc(CS(=O)(=O)CC(=O)NC3CCCc4ccccc43)c(C)o2)c1 (stereo not given),4,-4,28,89*,0,4
Cc1cc(C)nc(NCC(O)CNc2ccccc2C)n1 (stereo not given),-2,9,-1,98*,1,-1
CC(C)CCN(C)C1CCN(S(=O)(=O)c2cccc(C(F)(F)F)c2)CC1,nt,nt,-7,-1,25*,0
CCS(=O)(=O)c1ccc2oc(=O)c(/C=C(\O)c3ccc(Cl)cc3)nc2c1,19,-8,19,28,-2,-8
O=C(COc1cccc2cccnc12)N/N=C/c1ccc(O)cc1,3,0,7,99*,-2,5
Cc1ccc(NC(=O)CS(=O)CC(=O)NCCCN(C)c2ccccc2)cc1 (stereo not given),-1,-2,2,?,-7,2
Nc1ccc([N+](=O)[O-])cc1C(=O)NNC(=O)c1ccco1,3,5,-2,3,-10,9
Cc1ccc(C)c(/C=N/Nc2nc3ccccc3c(=O)n2O)c1,0,25*,nt,6,-1,-7
COc1ccc(C2c3ccc4ccccc4c3Oc3ncn(CCCN(C)C)c(=N)c32)cc1 (stereo not given),8,-3,-6,-20,1,22*
COc1ccc(C2CC(=O)C(c3ccc(C#N)cc3)=CN2Cc2ccccc2)cc1 (stereo not given),4,3,nt,nt,nt,nt
CCN(CC)c1ccc(/C=C/C(=O)C2C(=O)C=C(C)OC2=O)cc1 (stereo not given),-33,-13,4,99*,-10,2
CC1(C)CNc2cc(N)ccc2S1,11,12,1,84*,1,-17
O=C(CSc1nnc(-c2cnccn2)n1-c1ccccc1)c1ccc(F)cc1,0,3,nt,nt,nt,nt
Cc1ccc(OCC(=O)N(C)CC(=O)Nc2ccc(Cl)c(C(F)(F)F)c2)c([N+](=O)[O-])n1,3,1,11,-3,105*,8
N#CCC1(O)C(=O)N(Cc2ccccc2)c2ccccc21 (stereo not given),3,-1,nt,nt,nt,2
CN(C)Cc1cn(-c2cccc(-c3noc4c3C(=O)N(CC(=O)N3CCOCC3)CC4)c2)nn1,-2,-1,nt,nt,nt,nt
Cc1ccc(NC2CCCN(C(=O)c3ccc4nccnc4c3)C2)cc1C (stereo not given),2,-2,-10,98*,-3,-5
O=C(CC(C(=O)O)c1cccc(Cl)c1)c1ccccc1 (stereo not given),1,-2,0,-4,3,-12

# Screening results as filed in PubChem.
